# Reference: the supplement of paper PMC6992640
# Counter-ions that a name gives are not always drawn. ± gives the standard deviation of the averaged measurements.
# Legend:
# Assay in all cases: cell viability (% of vehicle); higher = less cytotoxic
# Conditions in all cases: 10 µM; 72 h
# HCI01 = test system: HCI01 (cells of a triple-negative basal-like breast cancer xenograft)
# HCI03 = test system: HCI03 (cells of an ER-positive luminal breast cancer xenograft)
# HCI09 = test system: HCI09 (cells of a triple-negative luminal androgen receptor type breast cancer xenograft)
# HCI11 = test system: HCI11 (cells of an ER-positive luminal breast cancer xenograft)
# HCI13 = test system: HCI13 (cells of an ER-positive luminal breast cancer xenograft)
# HCI16 = test system: HCI16 (cells of a triple-negative basal-like breast cancer xenograft)
# UCD52 = test system: UCD52 (cells of a triple-negative basal-like breast cancer xenograft)
# WHIM2 = test system: WHIM2 (cells of a triple-negative basal-like breast cancer xenograft)
# WHIM30 = test system: WHIM30 (cells of a triple-negative basal-like breast cancer xenograft)
# 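Note: PDX cells carrying CMV promoter-driven luciferase, viability read as total photon flux per second by IVIS imaging following D-luciferin, vehicle control 0.1% DMSO.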
SMILES,cell viability (HCI01),cell viability (HCI03),cell viability (HCI09),cell viability (HCI11),cell viability (HCI13),cell viability (HCI16),cell viability (UCD52),cell viability (WHIM2),cell viability (WHIM30)
"CC(=O)N1CCN(c2ccc(OCC3COC(Cn4ccnc4)(c4ccc(Cl)cc4Cl)O3)cc2)CC1 (single isomer, unassigned; (+)) [(+)-Ketoconazole]",151 ± 55,119,29.5 ± 5.5,87.9,98.9 ± 9.7,103,44.6 ± 2.7,134 ± 9.5,94.8 ± 11
N#CC(c1ccc(Cl)cc1)c1c(Cl)cc(-n2ncc(=O)[nH]c2=O)cc1Cl (stereo not drawn) [Diclazuril],98.7 ± 32,119,64 ± 57,95.3,59.1 ± 10,123,96.3 ± 31,115 ± 19,161 ± 11
COC1C(OC(N)=O)C(O)C(Oc2ccc3c(O)c(NC(=O)c4ccc([O-])c(CC=C(C)C)c4)c(=O)oc3c2C)OC1(C)C.[Na+] (stereo not drawn) [Novobiocin Sodium],126 ± 61,153,93.1 ± 5.1,75.6,140 ± 2.5,130,120 ± 16,130 ± 5.4,116 ± 15
Cl.Cl.NC(=NCCCCCCN=C(N)N=C(N)Nc1ccc(Cl)cc1)N=C(N)Nc1ccc(Cl)cc1 [Chlorhexidine HCl],99.4 ± 3,88.3,89.7 ± 3,76,96.44 ± 0.43,124,92.8 ± 7.6,108 ± 4.1,82.3 ± 3.8
O=C(O)c1cccnc1Nc1cccc(C(F)(F)F)c1 [Niflumic acid],135 ± 48,149,58.9 ± 21,68.8,125 ± 2.6,130,75.3 ± 5.3,105 ± 14,122 ± 2
CC/C(=C(\c1ccccc1)c1ccc(OCCN(C)C)cc1)c1ccccc1 [Tamoxifen],39.1 ± 8.5,139,58.5 ± 44,120,82.5 ± 42,88.8,74.5 ± 15,70.4 ± 0.76,123 ± 9.1
O=C(O)c1cc(-c2ccccc2)nc2ccccc12 [Cinchophen],157 ± 2.4,125,104 ± 7.1,107,111 ± 1.3,124,120 ± 4.4,138 ± 6.4,139 ± 28
CN(C)CCC=C1c2ccccc2CCc2ccccc21.Cl [Amitriptyline HCl],103 ± 18,99.2,87.6 ± 6.1,83.2,105 ± 9.9,135,74.5 ± 4.4,100 ± 1.1,114 ± 2.5
C#CCC(Cc1cnc2nc(N)nc(N)c2n1)c1ccc(C(=O)NC(CCC(=O)O)C(=O)O)cc1 (stereo not drawn) [Pralatrexate],134 ± 15,117,102 ± 11,115,157 ± 27,103,110 ± 8.8,121 ± 10,117 ± 4.2
CC(=O)O[C@H]1C[C@@]2(C)[C@@H](C[C@@H](O)[C@H]3[C@@]4(C)CC[C@@H](O)[C@@H](C)[C@@H]4CC[C@@]32C)/C1=C(\CCC=C(C)C)C(=O)[O-].[Na+] [Fusidic Acid (sodium salt)],97.1 ± 30,116,112 ± 21,81.6,129 ± 2.5,121,111 ± 3.2,88.3 ± 15,149 ± 19
CC(C)C1C(=O)NC(CCCN=C(N)N)C(=O)NCC(=O)NC(CC(=O)O)C(=O)NC(Cc2ccccc2)C(=O)N1C (stereo not drawn) [Cilengitide],114 ± 9.1,76.7,125 ± 49,97.4,124 ± 12,91,84.4 ± 5.5,94.1 ± 6.8,143 ± 14
O=C([O-])Cc1ccccc1Nc1c(Cl)cccc1Cl.[Na+] [Diclofenac Sodium],94.9 ± 18,120,81.3 ± 5.4,73.9,105 ± 26,111,73.6 ± 8.9,90.2 ± 14,81.348 ± 0.07
CCC(C)C(=O)OC1CC(O)C=C2C=CC(C)C(CCC(O)CC(O)CC(=O)[O-])C21.[Na+] (stereo not drawn) [Pravastatin sodium],142 ± 13,184,126 ± 28,113,142.3 ± 0.11,152,100 ± 3.8,105 ± 20,156 ± 1.8
CC(=O)C1CCC2C3CCC4=CC(=O)CCC4(C)C3CCC12C (stereo not drawn) [Progesterone],160 ± 12,108,77.8 ± 41,90.6,154 ± 6.9,113,88.9 ± 3.9,148 ± 41,123 ± 16
CC(=O)Nc1ccc(O)cc1 [Acetaminophen],93.9 ± 24,101,98.4 ± 7.2,80.4,116 ± 14,126,102 ± 6.9,92.71 ± 0.48,97.4 ± 3.5
CN(C)CCc1c[nH]c2ccc(CC3COC(=O)N3)cc12 (stereo not drawn) [Zolmitriptan],86.8 ± 19,134,107 ± 11,96,119 ± 21,107,94.8 ± 8.3,86.6 ± 2.1,131 ± 11
O=C(O)CCNC(=O)c1ccccc1 [Betamipron],121 ± 22,105,87.5 ± 28,98.2,69.8 ± 10,98.9,99.9 ± 9.4,101 ± 11,108 ± 4.5
Cl.Nc1c2c(nc3ccccc13)CCCC2 [Tacrine hydrochloride],81.8 ± 14,119,90.7 ± 4.3,97,87.7 ± 6.4,98.3,96.6 ± 4.1,76.3 ± 2.9,87.06 ± 0.45
Cc1ccc(NC(=O)c2ccc(CN3CCN(C)CC3)cc2)cc1Nc1nccc(-c2cccnc2)n1 [Imatinib (STI571)],87.1 ± 42,156,86.31 ± 0.75,89.4,108 ± 5.6,98.9,89.2 ± 1.7,91.7 ± 19,104 ± 12
CCC(=C(CC)c1ccc(O)cc1)c1ccc(O)cc1 [Diethylstilbestrol],59.1 ± 40,95.7,61.4 ± 39,75.5,41 ± 12,107,78.3 ± 8.4,116 ± 51,83.8 ± 11
C/C=C/C1=C(C(=O)O)N2C(=O)[C@@H](NC(=O)[C@H](N)c3ccc(O)cc3)[C@@H]2SC1 [Cefprozil],97.6 ± 3.2,174,103 ± 22,97,85.4 ± 1.5,115,107 ± 8.6,93.4 ± 26,115 ± 7.5

SMILES,cell viability (HCI01),cell viability (HCI03),cell viability (HCI09),cell viability (HCI11),cell viability (HCI13),cell viability (HCI16),cell viability (UCD52),cell viability (WHIM2),cell viability (WHIM30)
CN1CCN(c2cc3c(cc2F)c(=O)c(C(=O)O)cn3-c2ccc(F)cc2)CC1 [Difloxacin HCl],60.2 ± 1,84.7,53.6 ± 2,190,115 ± 8.6,94.8,116 ± 9.9,71.6 ± 21,130 ± 23
CCN(CC)C(=O)C(C#N)=Cc1cc(O)c(O)c([N+](=O)[O-])c1 [Entacapone],121 ± 8.8,159,105 ± 2.4,80.8,98.77 ± 0.41,105,98.7 ± 14,192 ± 14,104 ± 7
COc1ccc2cccc(CCNC(C)=O)c2c1 [Agomelatine],92.5 ± 10,139,99.7 ± 4.7,92.4,89.4 ± 2.2,105,86.1 ± 12,89.9 ± 20,136 ± 11
CC1(C)SC2C(NC(=O)Cc3ccccc3)C(=O)N2C1C(=O)[O-].[Na+] (stereo not drawn) [Penicillin G Sodium],170 ± 78,105,91.8 ± 20,105,70.7 ± 9.5,111,99.7 ± 20,108 ± 14,109 ± 5.6
COC(=O)C=CC(=O)OC [Dimethyl Fumarate],126 ± 22,129,104 ± 5.7,95.4,70.4 ± 15,113,94.6 ± 3.6,134 ± 30,128 ± 18
Cc1cc(C=CC#N)cc(C)c1Nc1ccnc(Nc2ccc(C#N)cc2)n1 [Rilpivirine],122 ± 9.4,111,96.5 ± 4.4,96.3,122 ± 0.84,83.9,85.5 ± 8.7,93.7 ± 11,110 ± 28
COc1c2occc2cc2ccc(=O)oc12 [8-Methoxypsoralen],116 ± 17,147,99.5 ± 6.5,104,121 ± 13,122,106.6 ± 0.24,101 ± 17,97.9 ± 1.8
NC(=O)C1CCCc2c1[nH]c1ccc(Cl)cc21 (stereo not drawn),145 ± 13,182,102 ± 2.3,128,148 ± 9,121,128 ± 12,141 ± 7.4,161 ± 24
"CCC(Nc1ncnc2nc[nH]c12)c1nc2cccc(F)c2c(=O)n1-c1ccccc1 (stereo not drawn) [CAL-101 (Idelalisib, GS-1101)]",91.6 ± 8.4,80.7,88.2 ± 19,76.8,51.9 ± 3.4,68.1,68.3 ± 3,62.8 ± 2.9,121.9 ± 0.48
CC(C)(Sc1cc(C(C)(C)C)c(O)c(C(C)(C)C)c1)Sc1cc(C(C)(C)C)c(O)c(C(C)(C)C)c1 [Probucol],83.1 ± 22,129,116 ± 8.1,89.7,94.85 ± 0.74,103,93.68 ± 0.28,90.5 ± 23,113 ± 1.5
COc1ccc(C(=O)CC(=O)c2ccc(C(C)(C)C)cc2)cc1 [Avobenzone],74.2 ± 40,126,74.1 ± 8.4,83.5,76.7 ± 5.2,119,71 ± 1.6,106 ± 37,141 ± 12
CC1c2cccc(O)c2C(O)=C2C(=O)C3(O)C(O)=C(C(N)=O)C(=O)C(N(C)C)C3C(O)C21.Cl (stereo not drawn) [Doxycycline hyclate],159 ± 22,109,94.8 ± 12,114,107 ± 5.1,134,111 ± 3.3,90.9 ± 9.3,173 ± 22
CCC1OC(=O)CC(O)C(C)C(OC2OC(C)C(O)C(N(C)C)C2O)C(CCN2CC(C)CC(C)C2)CC(C)C(=O)C=CC(C)=CC1COC1OC(C)C(O)C(OC)C1OC (stereo not drawn) [Tilmicosin],89.4 ± 32,116,82 ± 4.8,80.9,99.5 ± 6.4,102,77.7 ± 9.9,84.1 ± 3.9,97 ± 10
CN(C)CCN(Cc1ccccc1)c1ccccn1.Cl [Tripelennamine HCl],89.8 ± 3.5,62.6,94.4 ± 2.5,80.6,89.3 ± 1.7,99.9,81.03 ± 0.58,111.1 ± 0.86,94.2 ± 7.7
COc1ccc(C2CNC(=O)C2)cc1OC1CCCC1 (stereo not drawn) [Rolipram],130 ± 5.1,140,85.8 ± 11,106,175 ± 38,112,102 ± 18,101 ± 13,123 ± 19
CC(=CC(=O)OCCCCCCCCC(=O)O)CC1OCC(CC2OC2C(C)C(C)O)C(O)C1O (stereo not drawn) [Mupirocin],97.5 ± 17,129,86.5 ± 23,90.6,89.6 ± 9.9,101,84.2 ± 3.4,81.9 ± 12,113.3 ± 0.3
Cl.Clc1ccc2nsnc2c1NC1=NCCN1 [Tizanidine HCl],115 ± 7.6,125,95.5 ± 43,102,125 ± 25,100,84.3 ± 0.65,88.3 ± 14,117 ± 20
Br.Br.Br.Br.Br.Cc1cc(N2CCN(C3CNC(C(=O)N4CCSC4)C3)CC2)n(-c2ccccc2)n1.Cc1cc(N2CCN(C3CNC(C(=O)N4CCSC4)C3)CC2)n(-c2ccccc2)n1 (stereo not drawn) [Teneligliptin hydrobromide],111 ± 3.1,95.2,82.5 ± 13,71.5,79.96 ± 0.58,88.2,82 ± 1.3,99 ± 20,88.4 ± 3.9
CC(=O)N1CCN(c2ccc(OCC3COC(Cn4ccnc4)(c4ccc(Cl)cc4Cl)O3)cc2)CC1 (stereo not drawn) [Ketoconazole],188 ± 14,143,36.4 ± 2.8,102,76 ± 1.8,122,55.8 ± 5.3,172 ± 25,122 ± 10
CC(=O)NC(CS)C(=O)O (stereo not drawn) [Acetylcysteine],91.6 ± 7.3,113,94.3 ± 16,90,97.3 ± 27,118,89.98 ± 0.47,124 ± 1.8,96.8 ± 14
Cc1cccc(C)c1OCC(=O)NC(Cc1ccccc1)C(O)CC(Cc1ccccc1)NC(=O)C(C(C)C)N1CCCNC1=O (stereo not drawn) [Lopinavir],83 ± 1.7,102,57.3 ± 20,88.4,93.7 ± 6.3,116,48 ± 4,73.6 ± 13,96.4 ± 16
